Bioassay records as filed in PubChem BioAssay.
Only some compounds are listed: those with a hit (about 3.6% of all), similar ones and a draw of the others.
TROY NFkB inh – inhibitors of TROY-dependent NF-kB signaling; inhibition, % at 10 µM; AID 1347056; Q293 LMP1-TROYcd NF-kB luciferase reporter, 4 h; 0.98% of 360,000 active;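 active = compounds whose plate-normalised and pattern-corrected inhibition of the luciferase reporter signal at the single screening dose is 50% or more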
LMP1 NFkB inh – reduces LMP1-driven NF-kappaB luciferase signal; LMP1-induced NF-kappaB luciferase reporter cells, luminescence; inhibition, % at 12.5 µM; 0.69% of 350,000 active; AID 504558; in the data active = inhibition above about 41%;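 also: 0% = neutral control wells and 100% = reference inhibitor control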
LGR2 inh – blocks bursicon-induced cAMP signaling via Drosophila LGR2. HEK293 LGR2, CRE-luciferase, bursicon-stimulated, 4 h. inhibition, % at 9.99 µM. 0.35% of 380,000 active;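 active = drop in luminescence signal, shown as inhibition above about 50% in the replicate tests, limit read from the data, passing the limit was not always enough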;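 also: agonist challenge used bursicon conditioned medium at about half maximal strength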
HSF1 inhib – HSF1 inhibition; NIH3T3-HGL HSE-luciferase, MG132-induced, luminescence 8 h; stronger effect = lower value; activity change, negative = inhibition, % at 7.5 µM (by protocol); 0.77% of 300,000 active;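 active = more than half of replicate wells show activity change below -50%, luminescence cut by over half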;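 also: luciferase reports HSF-1 transcriptional activity via heat shock element; 0% = median of DMSO wells and -100% = zero luminescence signal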
HSF-1 act – increases HSF-1 driven luciferase reporter signal; 1.7% of 300,000 active; activation, % at 9 µM; NIH3T3-HGL HSF-1 luciferase reporter, MG132, 8 h; 100% = twice DMSO control signal; AID 504408;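 active = mean replicate activation of at least 50% with a set share of replicates each reaching 50%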;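 also: 0% = median of the neutral control wells and 100% = twice that signal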
TWEAK-Fn14 inh – blocks TWEAK-Fn14 interaction in a reporter cell assay; TWEAK-stimulated Fn14 reporter cells, luciferase luminescence, 8 h; inhibition, % at 10 µM; 2% of 360,000 active; AID 1159606; in the data active = inhibition above about 50%
The depositor's hits bear a star; ? = inconclusive; . = no result given.

SMILES	TROY NFkB inh	LMP1 NFkB inh	LGR2 inh	HSF1 inhib	HSF-1 act	TWEAK-Fn14 inh
NS(=O)(=O)c1ccc(NS(=O)(=O)c2ccc(NC(=S)Nc3ccccc3)cc2)cc1	-3.1	-6.1	-5.2	30.1	53.8*	-6.7
CCCCN=Cc1c(C)[nH]n(-c2ccccc2)c1=S	-1.5	0.7	4.5	-7.6	-1.0	-5.4
CC(=O)N1c2ccc(S(=O)(=O)NCC3CCC(C(=O)Nc4cc(C)ccn4)CC3)cc2CC1C (stereo unspecified)	29.5	-4.2	30.9	-2.7	-10.2	55.9*
O=[N+]([O-])c1ccc(O)c(/C=N/Nc2ccccn2)c1	16.3	46.7*	23.6	-36.1	-29.3	-26.3
CCCCC(=O)NC(c1ccc(N(C)C)cc1)c1ccc2cccnc2c1O (stereo unspecified)	6.5	33.5	11.6	-45.1	-44.5	8.6
COc1cc(/C=C2\SC(=S)N(N3CCOCC3)C2=O)ccc1O	54.0*	-5.3	-14.1	-2.0	-5.1	-35.0
O=[N+]([O-])c1c(NCCCO)cc(Sc2nc3ccccc3s2)c2nonc12	-9.4	1.6	6.3	223.3	271.6*	2.5
COc1ccc(/C=C/C(=O)c2ccc(C)c([N+](=O)[O-])c2)cc1O	14.8	-2.0	-15.3	22.2	66.9*	10.0
Cc1cc(NC(=O)COc2ccc(N(C)S(=O)(=O)c3ccccc3)cc2)no1	3.9	-4.9	.	-5.7	13.9	12.5
CCN(CC)c1ccc2cc(-c3nc4ccccc4n3C)c(=O)oc2c1	-8.2	-25.0	-48.6	-15.4	-20.0	-11.1
CCC(C)NC(=O)c1ccc2nc(-c3ccc(OC)c(OC)c3)c(-c3ccc(OC)c(OC)c3)nc2c1 (stereo unspecified)	-11.7	-4.9	25.9	1.6	-6.7	-20.9
COc1cc(-c2nc(-c3ccc4c(c3)-c3ccccc3S4(=O)=O)c(-c3ccccc3)[nH]2)cc(OC)c1O	-8.7	7.2	.	60.8	65.1*	58.6*
CCCCCCNC(=O)CC(c1ccccc1)c1cc(Br)ccc1O (stereo unspecified)	55.4*	5.8	?	9.6	33.9	42.0
C[C@@H]1CCCCO[C@H](CN(C)S(=O)(=O)c2ccc(Cl)cc2)[C@H](C)CN([C@@H](C)CO)C(=O)c2cc(NC(=O)CCC(F)(F)F)ccc2O1	.	.	19.9	.	.	.
CO[C@H]1CN(C)C(=O)c2ccc(NC(C)=O)cc2OC[C@@H](C)N(C(=O)c2ccccc2)C[C@@H]1C	.	.	0.2	.	.	.
Cn1c(SCC(=O)N/N=C/c2ccc([N+](=O)[O-])s2)nnc1-c1ccccc1	-8.9	-8.8	8.1	-28.5	-25.6	58.3*
O=C(Nc1nccs1)c1cc2c(s1)CCCCC2	78.3*	52.1*	.	-42.4	-46.2	99.8*
CCOC(=O)CSc1nc2ccc(C)cc2cc1C#N	-28.5	-67.5	-38.1	31.9	67.8*	-28.7
O=C(C[C@@H]1CC[C@H]2[C@@H](COC[C@@H](O)CN2C(=O)C2CC2)O1)NCc1ccccc1Cl	.	.	22.8	.	.	.
O=C(NCC(=O)N(c1cccc(F)c1)C(C(=O)NC1CCCC1)c1ccncc1)c1ccco1 (stereo unspecified)	2.4	-2.4	10.1	39.9	54.3*	35.6
Cc1ccc(CNC(=O)CSc2nc3ccsc3c(=O)n2Cc2ccccn2)cc1	-32.6	-3.6	12.2	-1.0	17.1	-0.3
Cc1ccc(/C=C/C(=O)O)cc1S(=O)(=O)NCCO	27.5	2.8	1.5	-1.5	-8.9	-0.2
C[C@@H]1CN([C@@H](C)CO)C(=O)c2cc(NC(=O)Nc3ccccc3)ccc2O[C@H]1CN(C)C(=O)Nc1ccccc1	.	.	6.7	.	.	.
C[C@@H]1CN([C@H](C)CO)C(=O)c2cc(C#CCN(C)C)cnc2O[C@H]1CN(C)S(=O)(=O)c1cn(C)cn1	.	.	-14.0	.	.	.
O=C(Cc1nnc(NC(=O)c2ccccc2)s1)N/N=C/c1ccc(O)cc1	-3.8	2.3	-9.5	0.3	22.0	58.2*
SMILES	TROY NFkB inh	LMP1 NFkB inh	LGR2 inh	HSF1 inhib	HSF-1 act	TWEAK-Fn14 inh
O=C(C[n+]1cn(C(F)F)c2ccccc21)c1ccc(Br)cc1	-30.9	6.2	-11.3	27.8	29.4	86.3*
O=C(c1ccco1)N1CCN(S(=O)(=O)c2ccc(Cl)cc2)CC1	6.4	-14.5	15.9	-2.0	4.2	-8.7
CCNc1nc(NCC)nc(OCCOC(=O)COc2ccc(Cl)cc2Cl)n1	.	-6.5	.	-0.8	3.5	86.2*
CCc1ccccc1NC1=NCC(=O)N1C1CCCCC1	-23.1	-4.0	.	33.5	59.2*	-3.5
COc1ccc(S(=O)(=O)N(C)C[C@@H]2Oc3c(NC(=O)c4cc(C)nn4C)cccc3C(=O)N([C@@H](C)CO)C[C@@H]2C)cc1	.	.	0.0	.	.	.
CN(C)/C=C/C(=O)c1cccc(Oc2ncccn2)c1	8.6	4.1	.	48.8	71.5*	-1.1
O=C(Nc1ccc2c(c1)OCCO2)c1ccccc1	-29.7	7.0	.	12.1	29.3	29.6
Cc1ccc(OCC(=O)Nc2ccc(S(=O)(=O)Nc3onc(C)c3C)cc2)cc1	-12.3	2.0	.	-6.7	9.6	6.2
Cc1cc(C(=O)Nc2cccc3c2O[C@H](CN(C)S(=O)(=O)c2cn(C)cn2)[C@H](C)CN([C@H](C)CO)C3=O)n(C)n1	.	.	8.0	.	.	.
COc1ccc(/C=N/Nc2ccc(C(=O)O)cc2)cc1Br	65.8*	35.7	79.7*	-77.7*	-81.8	93.1*
O=C(CSc1nccn(-c2ccc3c(c2)OCCO3)c1=O)Nc1ccccc1	66.2*	-9.0	-38.2	-14.5	-22.1	62.4*
Cc1c(C(C)(C)C)sc(=NC(=O)c2ccccc2O)n1C	55.7*	-46.3	-87.5	-15.1	-13.6	46.8
O=C(Nc1ccn(Cc2c(F)c(F)cc(F)c2F)n1)c1ccc(COc2ccccc2Cl)cc1	0.3	12.9	15.0	4.3	6.3	27.2
O=[N+]([O-])c1ccc(Sc2ncccn2)c([N+](=O)[O-])c1	14.0	-10.6	.	76.7	.	54.4*
C[C@H]1CN([C@@H](C)CO)C(=O)Cc2cc(NC(=O)Cn3cnnn3)ccc2O[C@H]1CN(C)C(=O)Nc1cccc2ccccc12	.	.	9.0	.	.	.
CN1CCN(CC(=O)N2N=C(c3cccs3)CC2c2ccco2)CC1 (stereo unspecified)	1.9	-11.5	-2.6	-57.5*	-65.4	14.0
CCn1c(CNC(C)=O)nnc1SCC(=O)c1ccc(Br)cc1	-13.2	4.6	.	69.6	81.6*	0.6
CN(c1ccc(OCC(=O)Nc2nc3ccccc3s2)cc1)S(=O)(=O)c1ccccc1	51.4*	0.8	-14.0	10.6	8.9	40.6
Cn1c(-c2sc3cc(C(F)(F)F)cnc3c2-c2ccccn2)n[nH]c1=S	-14.8	-3.2	-11.8	-4.9	-4.0	0.4
CN(C)CCCNC(=O)C[C@@H]1CC[C@@H](NS(=O)(=O)c2ccc(F)cc2)[C@@H](CO)O1	.	.	29.7	.	.	.
O=C(O)[C@H]1[C@H](CO)[C@H]2Cn3c(ccc(-c4cncnc4)c3=O)[C@H]2N1C(=O)C1CCCC1	.	.	-6.1	.	.	.
CO[C@@H]1CN(C)C(=O)c2ccc(NC(=O)C3CC3)cc2OC[C@@H](C)N(C(=O)c2cnccn2)C[C@@H]1C	.	.	-4.5	.	.	.
